Assay outcomes deposited in PubChem BioAssay by National Center for Advancing Translational Sciences (NCATS).
TDP1 cell CPT – growth inhibition of DT40 Tdp1-/-;hTDP1 cells with camptothecin (screen for TDP1 inhibitors); Potency, µM (top dose mostly 46.2 µM), for the others: top-dose activity change, negative = growth inhibition, most hits filed as inhibitors; AID 686979; hit rate 12% among 420,000; chicken DT40 Tdp1-/-;hTDP1 cells + 20 nM CPT, ATP luminescence, 48 h; further: nearly all actives have a fitted effect of over 55% in size
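Chicken DT40 Tdp1-/- cells complemented with human TDP1, 400 cells/well, exposed to compounds plus 20 nM camptothecin for at least 48 h at 37 C; viability read as ATP content by CellTiter-Glo luminescence.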
ALOX12 inh – ALOX12 (human) lipoxygenase inhibition. Potency, µM (doses to about 108 µM), inactives show at the highest dose activity change, negative = inhibition, actives largely listed as inhibitors. hit rate 1.1% among 580,000. purified 12hLO, xylenol orange hydroperoxide absorbance. P18054. AID 1671190
Target sequence (P18054 whole entry, looked up): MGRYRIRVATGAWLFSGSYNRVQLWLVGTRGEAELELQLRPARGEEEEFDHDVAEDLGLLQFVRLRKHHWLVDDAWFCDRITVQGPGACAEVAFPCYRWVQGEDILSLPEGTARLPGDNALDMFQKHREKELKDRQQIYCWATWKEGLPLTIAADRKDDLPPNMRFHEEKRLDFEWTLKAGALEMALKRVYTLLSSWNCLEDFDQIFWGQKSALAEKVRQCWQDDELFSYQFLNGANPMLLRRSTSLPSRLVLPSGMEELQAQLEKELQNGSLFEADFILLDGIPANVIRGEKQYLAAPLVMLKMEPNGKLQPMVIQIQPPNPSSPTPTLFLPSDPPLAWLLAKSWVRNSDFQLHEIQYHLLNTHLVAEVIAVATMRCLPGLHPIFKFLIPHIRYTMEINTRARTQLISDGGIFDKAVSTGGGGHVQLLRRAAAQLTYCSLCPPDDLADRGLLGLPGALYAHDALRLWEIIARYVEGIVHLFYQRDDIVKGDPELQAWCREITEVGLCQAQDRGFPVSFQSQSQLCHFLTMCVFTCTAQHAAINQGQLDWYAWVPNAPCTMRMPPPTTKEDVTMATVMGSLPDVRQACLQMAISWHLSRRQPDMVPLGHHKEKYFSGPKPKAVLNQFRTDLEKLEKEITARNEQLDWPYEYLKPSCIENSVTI
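Hydroperoxide product was detected by ferrous iron/xylenol orange as the 573 to 405 nm absorbance ratio. Arachidonic acid at 40 uM (final) was turned over for 30 min at room temperature by 150 nM human 12hLO, pH 7.0 Hepes buffer, after 15 min compound preincubation.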
Gal4-VP16 FLuc – inhibits Gal4-VP16 luciferase reporter, ROR gamma counter-screen; Potency, µM (titrated, usually from 53.6 µM), inactives show at the top dose activity, negative = inhibition, usual class: inhibitors; AID 2546; hit rate 3.5% among 310,000; Drosophila S2 Gal4-VP16 UAS-luciferase, luminescence, 20 h;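 further: Gal4-VP16 expression switched on by copper sulfate through the metallothionein promoter; nearly all actives have a fitted effect of over 50% in size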
ELG1 repair inh – blocks ELG1-dependent DNA repair in HEK293T cells. HEK293T ELG1-luciferase reporter, luminescence, 16 h; DNA damage induced by 5-fluorouridine. Potency, µM (doses to about 46.1 µM), without a hit: at the highest dose activity change, negative = inhibition, actives largely listed as inhibitors. hit rate 2.3% among 330,000; further: nearly all actives have a fitted effect of over 55% in size
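Quantitative HTS, concentration-response format. 2,000 cells/well co-treated with 5-fluorouridine and compound, 16 hr in 5% CO2 at 37 °C; ONE-Glo luminescence read after 30 min.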
DT40 TDP1 no CPT – qHTS for Inhibitors of human tyrosyl-DNA phosphodiesterase 1 (TDP1): qHTS in cells in absence of CPT; hit rate 15% among 420,000; DT40 Tdp1-/- hTDP1 cells, no CPT, ATP luminescence, 48 h; Potency, µM (titrated, usually from 46.2 µM), without a hit: at the highest dose activity change, negative = growth inhibition, actives largely listed as inhibitors; further: nearly all actives have a fitted effect of over 55% in size
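Seeded 400 DT40-hTDP1 cells/well (vehicle DMSO, no 20 nM CPT); pinned compounds; ≥48 hr at 37 °C; CellTiter-Glo luminescence as viability measure.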
RORg inh – ROR gamma (mouse) transcription inhibition | P51450 | Drosophila S2 Gal4-RORgamma UAS-luciferase reporter, 20 h | Potency, µM (top dose mostly 53.6 µM), for the others: top-dose activity change, negative = inhibition, actives largely listed as inhibitors | hit rate 5.4% among 310,000 | AID 2551; further: nearly all actives have a fitted effect of over 60% in size
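Schneider cells (Drosophila), stable Gal4 DBD–ROR gamma + UAS-luc; 1 hr cmpd preincubation; Cu2+ induction 700 uM final; 20 hr ambient; luminescence.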
An asterisk follows results filed as active; ? = inconclusive; · = no result given; [ ] = another dose, or the depositor's remark. Hits are enriched below; roughly 15% of the tested compounds scored in any of these assays. The call rests on the fitted dose curve; in most records, active means well fitted curve in the direction sought with a large enough effect; inconclusive means small, poorly fitted or top-dose-only effect, or another doubt; inactive means no such curve, though single readings can be large; an effect the other way counts as inactive or inconclusive. On the % scale 0 is the no-effect control and ±100 the full control effect; potency means the concentration at half of the fitted maximal effect.

SMILES | TDP1 cell CPT | ALOX12 inh | Gal4-VP16 FLuc | ELG1 repair inh | DT40 TDP1 no CPT | RORg inh
c1csc(-c2ccc(-c3cccs3)s2)c1 | · | -5.2% | · | · | · | ·
CCOC(=O)c1cc2cc(OC)ccc2n1C1CCN(Cc2ccccc2)CC1 | ? | -66.0% | · | · | ? | ·
Cc1c(CC(=O)N2CCN(Cc3ccccc3)CC2)c(=O)oc2cc(O)ccc12 | · | 6.4% | · | · | · | ·
CCCS(=O)(=O)NC[C@H]1C[C@@H]2CCN1C[C@@H]2c1cc(-c2ccc(F)cc2)nn1C | · | 15.2%[176 µM] | · | · | · | ·
O=C(NCC(c1ccco1)N1CCCC1)c1cccc(S(=O)(=O)N2CCc3ccccc32)c1 (stereo unspecified) | 18.4µM* | ? | · | · | 9.2µM* | ·
CN1CCc2nc3sc(C#N)c(N)c3c(-c3cccs3)c2C1 | ? | ? | -0.2% | -15.7% | 20.6µM* | 17.4%
COC1CC(C)C(OC)c2cc(O)cc(c2O)NC(=O)C(C)=CC=CC(C)C(OC(N)=O)C(C)=CC(C)C1OC (stereo unspecified) | 0.092µM* | -25.6% | · | · | 0.146µM* | ·
Cc1ccc(-c2nc(CN3C(=O)CN=C(c4ccccc4)c4ccccc43)c(C)o2)cc1 | ? | -15.9% | · | · | 18.4µM* | ·
O=C(O)c1cn(Cc2ccc(F)cc2)nn1 | · | -0.9% | · | · | · | ·
Cc1c2ccncc2c(C)c2c1[nH]c1ccccc12 | 2.31µM* | -15.2% | 5.62µM* | ? | 1.46µM* | 10µM*
COc1ccccc1N1CCN(C(=O)[C@H]2CN3CCC2C[C@@H]3Cn2cc(CCO)nn2)CC1 (stereo partly specified) | · | 19.7% | · | · | · | ·
CCC(CC)C(=O)NC[C@H]1C[C@@H]2CCN1C[C@@H]2c1cc(-c2ccc(OC)c(OC)c2)nn1C | · | 36.0% | · | · | · | ·
COc1ccc(NC(=O)c2cn(C)c3ccccc23)c(OC)c1 | · | 15.7% | · | · | · | ·
COC(=O)C[C@]1(C(=O)OC)CN(C#N)N(c2ccc(Cl)cc2)C12c1ccccc1-c1ccccc12 | 1.03µM* | -26.0% | 3.16µM* | 25.9µM* | 0.92µM* | 5.62µM*
c1cc(N2CCCC3(CCNCC3)C2)ccn1 | 9.2µM* | 7.5%[57.4 µM] | -1.9% | · | 9.2µM* | -7.9%
O=c1[nH]c(CN2CC=C(c3ccccc3)CC2)nc2cc(C(F)(F)F)ccc12 | ? | 488.5% | -1.5% | 1.4% | ? | 3.9%
C[C@H]1C[C@@H]2[C@H]([C@@H](O)C[C@@]3(C)[C@H]2CC[C@]3(O)C(=O)COC(=O)CCC(=O)O)[C@@]2(C)C=CC(=O)C=C12 | ? | · | · | · | -16.0% | ·
CC12CCC3C(CCC4(O)CC(O)CCC34C=NO)C1(O)CCC2C1=COC(=O)C1 (stereo unspecified) | 16.4µM* | 11.9% | · | · | 8.2µM* | ·
CCOP(=O)(Nc1ccc2c(c1)C(=NNC(N)=S)c1ccccc1-2)OCC | 18.4µM* | 22.4µM* | · | · | 9.2µM* | ·
O=C1NC(=S)NC(=O)C1=Cc1c(Cl)cccc1Cl | 10.3µM* | ? | · | · | 16.4µM* | ·
COC(=O)Cc1ccccc1 | · | -2.4%[176 µM] | · | · | · | ·
C=CCN(C)C(=O)[C@H]1CN2CCC1C[C@@H]2Cn1cc(-c2ccccc2)nn1 (stereo partly specified) | · | 17.0%[176 µM] | · | · | · | ·
COc1cc(CC2C(=O)N(C)C(=O)N(C)C2=O)ccc1OCc1ccccc1 | ? | -8.5% | 10.7% | ? | -19.4% | 12.0%
Cc1c(NS(=O)(=O)c2ccccc2)ccc([N+](=O)[O-])c1Cl | ? | -11.9% | · | · | 16.4µM* | ·
Cc1cnc(C2CCC2)n1C1CCNCC1 | · | 65.2% | · | · | · | ·
SMILES | TDP1 cell CPT | ALOX12 inh | Gal4-VP16 FLuc | ELG1 repair inh | DT40 TDP1 no CPT | RORg inh
CCCNC(=O)N1[C@H]2CC[C@@H]1C(C(=O)OC)=C(c1ccc(Cl)c(C(F)(F)F)c1)C2 | 16.4µM* | 2.5% | · | -9.9% | 14.6µM* | ·
CCOC(=O)c1c(C)n(Cc2ccccc2)c2ccc(OCC(O)CN3C(=O)CNC3=O)cc12 (stereo unspecified) | ? | 6.5%[57.4 µM] | -3.6% | ? | 14.6µM* | 7.4%
O=C1Nc2ccccc2/C1=C/c1nc2ccccc2c(=O)n1-c1ccc(O)cc1 | ? | -5.2% | -6.6% | 18.3µM* | ? | -8.1%
COCCNC(=O)[C@H]1CN2CC[C@H]1C[C@@H]2Cn1cc(CC2CCCCC2)nn1 | · | 2.0%[176 µM] | · | · | · | ·
CCOc1ccc(CCNC(=O)c2ccc(CS(=O)(=O)c3ccccc3C)o2)cc1OCC | ? | -9.4% | · | · | 14.6µM* | ·
COc1cc(OC)c(OC)cc1CNCCc1cccc(F)c1 | -27.3% | ? | 7.0% | -3.4% | ? | -3.0%
COc1ccccc1N1CCN(CCc2c[nH]c3cc4c(cc23)OCO4)CC1 | 23.1µM* | ? | · | · | 18.4µM* | ·
Clc1ccc2c(c1)C(c1ccccc1Cl)=NCc1nnc(N3CCN(CCOc4ccccc4)CC3)n1-2 | 20.6µM* | -27.9% | -21.1% | ? | 16.4µM* | ?
COc1ccc(-c2cn(C[C@H]3C[C@@H]4CCN3C[C@@H]4C(=O)NC(C)C)nn2)cc1 | · | 19.8%[176 µM] | · | · | · | ·
O=c1[nH]c(=S)[nH]c(O)c1N=Nc1ccc2c(c1)OCCO2 | 14.6µM* | -16.3% | ? | ? | 25.9µM* | -26.9%
CC[C@H]1CN2CC[C@H]1C[C@@H]2CNS(=O)(=O)c1cccc(F)c1 | · | 12.9%[176 µM] | · | · | · | ·
c1ccc(CN2C[C@H](c3ccc4c(c3)OCO4)[C@@H]3[C@H]2C2CCN3CC2)nc1 | · | 86.8% | · | · | · | ·
N#Cc1cc(NC(=O)c2ccc(Cl)cc2)ccc1Sc1ccccc1 | 20.6µM* | -1.0% | · | · | 16.4µM* | ·
Cc1cc(C)n2c(Nc3ccc4c(c3)OCCO4)c(-c3cc4ccccc4o3)nc2n1 | ? | ? | · | · | 20.6µM* | ·
Cn1c(=O)c2[nH]c(N3CCNCC3)nc2n(C)c1=O | · | 7.7% | · | · | · | ·
